Measurements taken from PubChem BioAssay (NCATS).
Records with an inconclusive call do not appear. Where a call stands in place of a potency, no number is given. Activity calls are given as the source filed them. Calls come from the whole dose curve; as a rule, active = well fitted inhibition curve with a large enough effect; inconclusive = small, poorly fitted or top-dose-only effect; inactive = flat fitted curve, though single readings scatter.

Each compound was assayed against Calcium and integrin-binding protein 1 (Homo sapiens) (UniProt Q99828) (assay: Primary qHTS for Identification of Calcium Integrin Binding Protein 1 (CIB1) Competitor (AID 1508620;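 note: GST tagged CIB1 binding a fluorescein labelled alphaIIb integrin peptide tracer; top concentration of the series differs between compounds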)). Details: CIB1-GST / FITC-alphaIIb peptide fluorescence polarization; series mostly up to 57.7 µM.
Sequence of Calcium and integrin-binding protein 1 (Homo sapiens) (Q99828 whole entry, looked up): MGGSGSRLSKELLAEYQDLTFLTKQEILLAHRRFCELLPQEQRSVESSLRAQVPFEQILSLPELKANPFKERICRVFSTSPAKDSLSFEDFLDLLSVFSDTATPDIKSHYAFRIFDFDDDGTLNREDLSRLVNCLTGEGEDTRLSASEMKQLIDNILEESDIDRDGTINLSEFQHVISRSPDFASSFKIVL
How it was run: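 Fluorescence polarization competition: CIB1-GST (1 uM final) preincubated with compound 15 min at room temperature, then FITC-labeled alphaIIb peptide (100 nM final) added for another 15 min. Polarization read at Ex 480/Em 540.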
For `Cc1ccc2c(c1)C(=O)[C@]1(O)CCN(c3ccccc3)C1=N2`, the Potency was “inactive”.
`OC[C@H]1O[C@@H](OCCc2ccc(O)cc2)[C@H](O)[C@@H](O)[C@H]1O` was tested, and the Potency was “inactive”.
In the case of `CCCCC[C@H](O)C=C[C@H]1[C@H](O)CC(=O)[C@H]1CC=CCCCC(=O)O`, the Potency is reported as “inactive”.
`C=CCc1cccc(C=NNC(=O)CN2CCN(Cc3ccccc3)CC2)c1O` was tested, and the Potency was “inactive”.
For `CN(C)CCCNC(=O)c1ccc(-c2cc(O)c3ncccc3c2)cc1`, the Potency was “inactive”.
In the case of `O=C(O)CCC=CCC[C@@H]1[C@H](N2CCCCC2)[C@@H](O)C[C@@H]1OCc1ccc(-c2ccccc2)cc1`, the Potency is reported as “inactive”.
For `COc1ccnc(CS(=O)c2nc3ccc(OC(F)F)cc3[nH]2)c1OC` (centres undefined), the Potency was “inactive”.
In the case of `Cc1ccc(C(=O)N(CCCN)[C@@H](c2nc3cc(Cl)ccc3c(=O)n2Cc2ccccc2)C(C)C)cc1`, the Potency is reported as “inactive”.
`C[C@H](c1ccc(F)cc1CCCC(=O)O)N(c1cc(F)ccc1F)S(=O)(=O)c1ccc(Cl)cc1` was tested, and the Potency was “inactive”.
With `COc1cc(F)c(C(C)C)cc1-c1ccc(C(F)(F)F)cc1CN1C(=O)O[C@H](c2cc(C(F)(F)F)cc(C(F)(F)F)c2)[C@@H]1C` the Potency was “inactive”.
With `CN1C(=O)C(Cc2c[nH]c3ccccc23)NC1=S` (centres undefined) the Potency was “inactive”.
In the case of `CCOC(=O)[C@@H](N)CCC(=O)N[C@@H](CSCc1ccccc1)C(=O)N[C@@H](C(=O)OCC)c1ccccc1`, the Potency is reported as “inactive”.
In the case of `O[C@@H](COc1cccc2ncccc12)CN1CCN(C2c3ccccc3[C@@H]3[C@H](c4ccccc42)C3(F)F)CC1` (some centres undefined), the Potency is reported as “inactive”.
`COc1ccc(-c2nc3ccc(C4=NNC(=O)CC4C)cc3[nH]2)cc1` (centres undefined) was tested, and the Potency was “inactive”.
